This passage reports Potency and activity change, negative = inhibition results from PubChem BioAssay (Tox21).

Results filed as inconclusive are left out. Entries that show only a call come without a potency. Values without a mark were called inactive. Calls of active or inactive are those of the source. Calls come from the whole dose curve; as a rule, active = well fitted inhibition curve with a large enough effect in the repeat runs; inconclusive = weak or mixed curves; inactive = flat fitted curve, though single readings scatter.

The target in this experiment is Luciferin 4-monooxygenase (Photinus pyralis) (UniProt P08659). Put plainly: qHTS assay to identify small molecule inhibitors of firefly luciferase (AID 1224835). Note: nearly all actives have a fitted effect of over 25% in size. The settings on record: purified P. pyralis luciferase, luminescence inhibition; series mostly up to 115 µM. From the text: U.S. Tox21 Program National Center for Advancing Translational Sciences [NCATS] NIH Chemical Genomics Center [NCGC] U.S. Environmental Protection Agency [EPA] National Institutes of Environmental Health Sciences [NIEHS] National Toxicology Program [NTP] U.S. Food and Drug Administration [FDA] Tox21 Assay Overview: Firefly (Photinus pyralis) luciferase is one of the most commonly used transcriptional reporters. Firefly luciferase reporter-gene assays are generally considered one of the most sensitive assay types (Wood, 1995; Wood, 1998). However, it was initially observed, in 1991, by Thompson et al., that compounds that resemble the substrates of firefly luciferase (FLuc) can act as competitive inhibitors of the enzyme, and that these compounds, upon interaction with luciferase in the cell, can actually stabilize the protein and increase its half-life. Previous profiling work by other groups to determine the prevalence of compounds that affect FLuc enzymatic activity (PubChem AID 411) identified that ~3% of the MLSMR library (then at ~72K) inhibited FLuc. […] Thus the Tox21 10K library is profiled for activity against FLuc using a biochemical assay of purified FLuc and KM concentrations of FLuc substrates (D-luciferin and ATP).
Sequence of Luciferin 4-monooxygenase (Photinus pyralis) (P08659 whole entry, looked up): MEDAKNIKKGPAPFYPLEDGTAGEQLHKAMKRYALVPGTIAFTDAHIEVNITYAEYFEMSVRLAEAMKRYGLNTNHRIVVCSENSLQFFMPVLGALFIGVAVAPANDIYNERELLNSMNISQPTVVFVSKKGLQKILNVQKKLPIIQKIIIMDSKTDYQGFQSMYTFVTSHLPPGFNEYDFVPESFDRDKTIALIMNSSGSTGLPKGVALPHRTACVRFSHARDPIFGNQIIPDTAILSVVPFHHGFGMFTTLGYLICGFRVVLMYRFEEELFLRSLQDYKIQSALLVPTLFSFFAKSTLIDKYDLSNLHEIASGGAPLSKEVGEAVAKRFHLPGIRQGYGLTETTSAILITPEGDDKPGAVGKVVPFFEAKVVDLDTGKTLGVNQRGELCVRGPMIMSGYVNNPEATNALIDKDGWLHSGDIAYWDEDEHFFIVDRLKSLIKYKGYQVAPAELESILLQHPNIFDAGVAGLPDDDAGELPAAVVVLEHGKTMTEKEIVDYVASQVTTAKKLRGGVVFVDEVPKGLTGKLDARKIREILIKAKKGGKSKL
These assay plates were then treated with 23nL of compound or DMSO using a Kalypsys pin tool, which allows for delivery of a 6-point interplate titration of each compound to the assay plate (quantitative HTS.) 1 uL of firefly luciferase mix (containing 50 mM Tris acetate, pH 7.6, 0.04 uM P. pyralis luciferase, 0.01% Tween, 0.05% BSA and dH2O) was then delivered by FRD to each well. Luciferase activity was then measured using a ViewLux CCD imager.
(In general: In qHTS, concentration-response curves come from the screen itself.)
For `O=C1OCCN1/N=C/c1ccc([N+](=O)[O-])o1`, the Potency result was “inactive”.
On the same count and under the same terms, in the case of `CC(C)(C)C(=O)O` it was “inactive”; in that of `CC(C)(C)CC(C)(C)c1ccc(OCCO)cc1`, “inactive”; in that of `O=S1OCCO1`, “inactive”.
Regarding `CC1=NN(c2ccc(C(=O)O)cc2)C(=O)C1`, the Potency entry is “inactive”.
The same measure, in the same setting: as for `CCOC(=O)c1ccccc1C`, the entry is “inactive”; as for `CNC(=S)NC`, “inactive”; as for `CSc1ccc(Oc2ccc(S(N)(=O)=O)cc2CN(C)C)cc1C`, “inactive”.
For `CCCCCCCC/C=C\CCCCCCCC(=O)OC(CO)CO`, the Potency result was “inactive”.
Same read-out and setting: in the case of `NC(=O)N(O)[C@@H]1COc2cc(OCc3ccccc3)ccc21` it was 1.12 µM (active); in that of `CC(C)(O)c1ccccc1CC[C@@H](SCC1(CC(=O)O)CC1)c1cccc(/C=C/c2ccc3ccc(Cl)cc3n2)c1`, “inactive”.
The same measure, in the same setting: as for `CCCCCCCCSCCO`, the figure is 71 µM (active); as for `CC(C)(C)C(=O)C(Oc1ccc(Cl)cc1)n1ccnc1` (stereo not given), “inactive”.
For `C=CCCCCCCCCCCCCCCCC`, the activity change, negative = inhibition is 0.644% [at 10.5 µM].
In the case of `CNC(=O)N(c1ccccc1)c1ccccc1`, the Potency result was “inactive”.
Still for that read-out and setting: as for `CCOCCn1c(C2CCN(CCc3ccc(C(C)(C)C(=O)O)cc3)CC2)nc2ccccc21`, the entry is “inactive”; as for `CC(CCO)CCc1ccccc1` (stereo not given), “inactive”; as for `O=C(CCCCCCCCC#CI)Oc1ccccc1`, “inactive”.
Same read-out and setting: in the case of `Cc1ccc(Nc2nccc(N(C)c3ccc4c(C)n(C)nc4c3)n2)cc1S(N)(=O)=O` it was 30.9 µM (active); in that of `CC1(C)C(=O)N(Br)C(=O)N1Cl`, “inactive”; in that of `C[N+]1(C)CCC(=C(c2ccccc2)c2ccccc2)CC1`, “inactive”.
On the same count and under the same terms, as for `C=CC(C)(C)CC(=O)OC`, the entry is “inactive”; as for `c1cc[c]([Bi]([c]2ccccc2)[c]2ccccc2)cc1`, “inactive”.
As to `CCC(C)(C)C1CCC(O)CC1` (stereo not given), the Potency is 79.6 µM (active).
On the same count and under the same terms, as for `CN(C)C(=O)Nc1ccc(Oc2ccc(Cl)cc2)cc1`, the figure is 63.3 µM (active).
For the compound `CCOC(=O)c1ccccc1OC`, the Potency entry was “inactive”.
Still for that read-out and setting: in the case of `CCOC(=O)N1CCC(n2c(=O)[nH]c3cc(Cl)ccc32)CC1` it was “inactive”; in that of `Nc1ccc(S(=O)(=O)O)cc1`, “inactive”.
The same measure, in the same setting: as for `O=C(O)c1ccccc1NCCc1ccccc1`, the figure is 27.5 µM (active); as for `NC(=O)N(O)[C@@H]1C=C[C@H](Oc2cccc(Oc3ccc(F)cc3)c2)C1`, 31.7 µM (active).
The same measure, in the same setting: in the case of `C=CCNc1nc(NCC=C)nc(N2CCN(C(c3ccc(F)cc3)c3ccc(F)cc3)CC2)n1` it was “inactive”; in that of `Cc1nc2ccccc2s1`, “inactive”.
As to `CC(=O)OCC(=O)[C@@]12OC(C)(C)O[C@@H]1C[C@H]1[C@@H]3C[C@H](F)C4=CC(=O)C=C[C@]4(C)[C@@]3(F)[C@@H](O)C[C@@]12C`, the Potency entry is “inactive”.
On the same count and under the same terms, in the case of `NC(=O)Nc1ccc(Cl)cc1` it was “inactive”.
`O=C1NCCN1`: the Potency result was “inactive”.
Turning to `CCCC(=O)O[C@]1(C(=O)COC(=O)CC)CC[C@H]2[C@@H]3CCC4=CC(=O)CC[C@]4(C)[C@H]3[C@@H](O)C[C@@]21C`, the activity change, negative = inhibition is 4.64% [at 23.6 µM].
Consider `CC1(C)C2=CCCC(C)(C)[C@]23CC[C@H]1C3`, for which the Potency entry is “inactive”.
Same read-out and setting: as for `Cc1ccc(S)cc1`, the entry is “inactive”.
Still for that read-out and setting: in the case of `CC(=O)N(c1onc(C)c1C)S(=O)(=O)c1ccc(N)cc1` it was “inactive”; in that of `Nc1ccc(S(=O)(=O)O)c(N)c1`, “inactive”.
